According to PubChem BioAssay (NCI):
This is part of a sample that, as a whole, favours compounds with a hit. Of some 83,000 tested, about 20% had one in any assay.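 How to read the values: 0–100, growth inhibition (40 = 60% inhibited); 0, no net growth; -100 to 0, cell death (-40 = 40% of starting cells died; -100 = all dead).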 A number with no mark means an inactive call. Active and inactive are the calls of the source. How the source made its calls: active means growth percent below 10; inactive means the rest.

Columns and labels:
Test in all cases: NCI-60 one-dose screen, 48 h (100 = growth as untreated, 0 = no growth, -100 = all killed)
HCT-15 colon = details: 10 µM unless noted
HT29 colon = details: 10 µM unless noted
SNB-75 CNS = details: 10 µM unless noted
U251 CNS = details: 10 µM unless noted
PC-3 prostate = details: 10 µM unless noted
SK-MEL-5 melanoma = details: 10 µM unless noted
UACC-62 melanoma = details: 10 µM unless noted
SK-MEL-28 melanoma = details: 10 µM unless noted
SK-MEL-2 melanoma = details: 10 µM unless noted
EKVX NSCLC = details: 10 µM unless noted
SN12C renal = details: 10 µM unless noted
UO-31 renal = details: 10 µM unless noted
TK-10 renal = details: 10 µM unless noted
ACHN renal = details: 10 µM unless noted
CAKI-1 renal = details: 10 µM unless noted
A498 renal = details: 10 µM unless noted
CCRF-CEM leukemia = details: 10 µM unless noted
MOLT-4 leukemia = details: 10 µM unless noted
LOX IMVI melanoma = details: 10 µM
SNB-19 CNS = details: 10 µM unless noted

Row | SMILES | growth (HCT-15 colon) | growth (HT29 colon) | growth (SNB-75 CNS) | growth (U251 CNS) | growth (PC-3 prostate) | growth (SK-MEL-5 melanoma) | growth (UACC-62 melanoma) | growth (SK-MEL-28 melanoma) | growth (SK-MEL-2 melanoma) | growth (EKVX NSCLC) | growth (SN12C renal) | growth (UO-31 renal) | growth (TK-10 renal) | growth (ACHN renal) | growth (CAKI-1 renal) | growth (A498 renal) | growth (CCRF-CEM leukemia) | growth (MOLT-4 leukemia) | growth (LOX IMVI melanoma) | growth (SNB-19 CNS)
1 | C=C1CCC2C3(C)COC(c4cccc(F)c4)OC3CCC2(C)C1C/C=C1/C(=O)OCC1O (stereo not drawn) | -23.6% (active) | -1.9% (active) | 54.1% | -90% (active) | -17.5% (active) | -19.3% (active) | 2.91% (active) | -26.2% (active) | -50.6% (active) | 23.1% | 4.14% (active) | -63.2% (active) | -6.05% (active) | -89.6% (active) | 11% | 118% | 16% | 7.01% (active) | – | –
2 | CCCCCCCCc1ccc(C(=O)Nc2cccc(P(=O)(O)O)c2)cc1 | 100% | 114% | 99.9% | 108% | 92.9% | 97.7% | 91.8% | 107% | 106% | 103% | – | 97.5% | 105% | 110% | 93.6% | 105% | 79.6% | 98.6% | 103% | –
3 | COc1c(F)ccc(C(=O)Nc2ccc3nc(NC(=O)C4CCCN(S(=O)(=O)c5ccc(Br)s5)C4)sc3c2)c1F (stereo not drawn) | 63% | 75.5% | 66.5% | 68% | 56.1% | 81.5% | 75.6% | 94.6% | 81.8% | 81.2% | 85.9% | 77.6% | 116% | 77.2% | 82.6% | 104% | 75% | 48.5% | – | –
4 | O=C(c1ccccc1)c1ccc2nc(-c3ccc(F)cc3)[nH]c2c1 | 23.4% | 63.6% | 82% | -26.5% (active) | 56.4% | 60.2% | 43.2% | 63.3% | 62.4% | 80.9% | 30.5% | 91.1% | 104% | 57.1% | 40.9% | 90.7% | 15.7% | 27.6% | – | –
5 | O=C(COc1ccc(NC(=O)Nc2ccc(Cl)cc2)cc1)N/N=C/c1ccccc1 | -80.3% (active) | -87.4% (active) | -37.4% (active) | -86.2% (active) | -72.9% (active) | -94% (active) | -87.5% (active) | -84.9% (active) | -84.3% (active) | -58.5% (active) | – | -14% (active) | -77.9% (active) | -77.4% (active) | -89.6% (active) | -94.3% (active) | – | 9.72% (active) | -97.5% (active) | –
6 | CC(=O)OC[C@@]1(C)C2CC[C@]3(C)C(CC=C4C5CC(C)(C)CC[C@]5(C(=O)Nc5cccc(C)c5)CC[C@]43C)[C@@]2(C)C[C@@H](OC(C)=O)[C@@H]1OC(C)=O (stereo partly drawn) | 30.9% | 25.5% | 67.9% | 40.6% | 29.4% | 3.77% (active) | 45.4% | 62.3% | 38.7% | 30.7% | – | 37.4% | 52.9% | 38.8% | 42.2% | 59.6% | 30.4% | 30.7% | 11.6% | –
7 | COc1ccc(-c2nc(SC(C)C)nc(NCCc3c[nH]c4ccccc34)c2C#N)cc1 | 15.3% | 8.23% (active) | 65.6% | 27.1% | – | 5.52% (active) | 73.6% | 69.7% | 74.6% | 30.4% | – | 40% | 90.6% | 48.9% | 43% | 65.9% | 18.5% | 18.1% | 21.2% | –
8 | Cn1cc(-c2cc(N)n3nc(-c4c[nH]c5ccccc45)cc3n2)c2cc(Br)cnc21 | -58.5% (active) | -80.7% (active) | – | -79.7% (active) | -43.3% (active) | -94.2% (active) | -95% (active) | -96.2% (active) | -72.6% (active) | -60.4% (active) | -81.5% (active) | -42.1% (active) | -58.2% (active) | -74.6% (active) | -36% (active) | -28.6% (active) | -36.2% (active) | -52% (active) | -94.1% (active) | -39.6% (active)
9 | COc1cc(OC)cc(-c2cc3ccc(N(C)C)cc3c(=O)[nH]2)c1 | 18.9% | 12.4% | 57.3% | 7.67% (active) | 35.7% | – | 51.8% | 61.3% | 33.6% | 47% | 36.7% | 52.4% | 79.1% | 31.2% | 34.2% | 121% | 15.5% | – | 23% | –
10 | COc1ccc(-c2ccnc(SCc3cc4cc(OC)ccc4[nH]c3=O)n2)cc1 | 10.5% | 19.9% | – | 22.7% | 23.8% | -3.59% (active) | 16.4% | 36.5% | 12.8% | 34% | 14.7% | 21.1% | 36.8% | 33.6% | 38.8% | 79.6% | 6.65% (active) | 4.45% (active) | 18.7% | 36.3%
11 | Cn1cc(NC(=O)c2cc(NC(=O)c3ccc(C#Cc4ccccc4)cc3)cn2C)cc1C(=O)NCCCN1CCOCC1 | -59.4% (active) | -71.2% (active) | – | -70.1% (active) | 29.8% | -92% (active) | -90.9% (active) | -91.8% (active) | 86.2% | 80.9% | 40% | 67.8% | 126% | 63.8% | 56.9% | 114% | 0.88% (active) | -19.3% (active) | -100% (active) | 73.3%
12 | COc1ccc2[nH]c(O)c(N=NC(=O)Cn3c(-c4ccccc4)nc4cc(C)ccc43)c2c1 | 3.08% (active) | -1.1% (active) | – | 32.4% | 21.5% | -23.8% (active) | 6.74% (active) | -23.6% (active) | 88.4% | 66.3% | -73.7% (active) | 49.7% | 97.7% | 41.1% | 61.9% | 119% | 8.31% (active) | 18.5% | 38.3% | 59.2%
13 | CC(=O)OC[C@@]1(C)C2CC[C@]3(C)C(CC=C4C5CC(C)(C)CC[C@]5(C(=O)Nc5ccc(F)cc5)CC[C@]43C)[C@@]2(C)C[C@@H](OC(C)=O)[C@@H]1OC(C)=O (stereo partly drawn) | 33.8% | 34.7% | 54.4% | 40.3% | – | 8.24% (active) | 30.3% | 58.6% | 32.6% | 28.1% | – | 38.6% | 56.5% | 38.6% | 44.9% | 63.1% | 29.8% | 35% | 11.1% | –
14 | COc1ccc(C(=O)/C=C/c2cccc(Cl)c2Cl)cc1S(N)(=O)=O | -69.4% (active) | -6.28% (active) | 15.2% | -96.3% (active) | 5% (active) | – | – | -19.1% (active) | 74.4% | 0.538% (active) | -2.06% (active) | -81.3% (active) | 20.3% | -82.4% (active) | -5.88% (active) | 94.9% | 0.527% (active) | – | -78.9% (active) | –
15 | Cc1sc2c(c1C)C(c1ccc(Cl)cc1)=N[C@@H](CC(=O)NCCCCCNC(=O)COc1ccc(C3CCC(=O)NC3=O)cc1)c1nnc(C)n1-2 (stereo partly drawn) | 33% | 13% | – | 45.2% | 11.3% | -13.4% (active) | 3.07% (active) | 48.3% | 13.4% | 29.5% | 18.7% | 27.8% | 5.57% (active) | 44% | 16.4% | 48.4% | 49.2% | – | 11.3% | 23.8%
